mHTT CaM bind = inhibitors of human mutant huntingtin-calmodulin interaction | P42858 | AlphaScreen His-mHTT/GST-CaM binding, luminescence | inhibition, % at 15 µM | 190,000 tested, 3.6% active | AID 1671202;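 also: 0% = both proteins with DMSO and 100% = one protein alone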
Pf apPOL inh = Pf-apPOL DNA polymerase inhibition | Recombinant Pf-apPOL, molecular beacon fluorescence, 1.5 h | inhibition, % at 10 µM | 210,000 tested, 0.25% active | AID 1794808
Active calls of the source: *; . = no result shown; ! = not active in a repeat. Sampled rows, rich in hits. Any-hit rate of the full collection: about 3.5%. Rule as the data show it: active = inhibition above about 50%; inactive = the rest.

SMILES	mHTT CaM bind	Pf apPOL inh
COc1ccc(C(O)(C#Cc2ccccc2)c2ccccc2)cc1 (stereo not given)	60*	-2
CCC1(C)CC(CCNCc2ccc(N(C)C)cc2)(c2ccc(OC)cc2)CCO1 (stereo not given)	86*	0
COc1ccc(-c2cc3nc4c(c(=O)n3[nH]2)CN(C(C)=O)CC4)cc1	2	5
COc1ccc(CCNC(=O)C2CC2c2ccccc2)cc1OC (stereo not given)	-2	-1
CN(CC(=O)Nc1nc(-c2ccco2)cs1)c1nc2ccccc2s1	77*	16
Cc1ccc(NC(=O)Cc2nc(-c3ccccc3)n[nH]2)c(C)c1	1	-1
O=C(c1ccc(OCC2CCN(C(=O)c3ccc(F)cc3)CC2)cc1)N1CCCCC1	-1	-2
C=CCSc1nc(O)c(CC)c(=O)n1-c1ccccc1	-2	-6
CSc1nnc2c(n1)OC(c1cc3c(cc1[N+](=O)[O-])OCO3)N(C(C)=O)c1ccccc1-2 (stereo not given)	10	1
COc1cccc(CN2CCc3c(cc(C(=O)NCc4ccc(F)cc4)n3C)C2)c1	54*	-4
Clc1nc(NCCN2CCOCC2)nc(NCc2ccccc2)n1	-6	-1
Cc1ccc(CNc2ccc3c(c2)OCO3)cc1	100*	0
O=C(C[n+]1cc(Br)cc2ccccc21)c1ccccc1	60*	1
O=c1/c(=C/c2ccc(Br)c([N+](=O)[O-])c2)sc2nc3ccccc3n12	-6	2
COc1ccc(NC(=O)/C=C/c2ccc(Cl)cc2)cc1	.	-9
COc1cc(OC)cc(C2=Cc3ccccc3C(CC(=O)c3ccco3)N2c2ccc(-c3ccc(C(N)=O)cc3)cc2)c1 (stereo not given)	100*	2
CS(=O)(=O)N1N=C(c2c(-c3ccccc3)c3cc(Cl)ccc3[nH]c2=O)CC1c1ccccc1 (stereo not given)	67*	0
O=C(O)CSc1cccc2cccnc12	11	-1
COc1cccc(CN2CCc3c(cc(C(=O)NC(C)C)n3C)C2)c1	34	2
OCCCn1c(-c2ccc(F)cc2)csc1=Nc1ccc(F)cc1	59*	-3
CC(C)(C)OC(=O)COc1ccc2c(c1)OC(=CC1=Cc3ccccc3OC1)C2=O	8	-3
Cc1ccc(N=Cc2cc3ccccc3[nH]c2=O)cc1	57*	-1
O=C(/C=C/c1ccccc1)Nc1ccc(NC(=O)c2ccco2)cc1	10	4
Cc1ccc2nc(-c3cc(N=Cc4cccc([N+](=O)[O-])c4)ccc3O)[nH]c2c1	55*	4
CS(=O)(=O)NC1CC2CC1CN2C(=O)c1cccc(Cl)c1 (stereo not given)	-2	0
SMILES	mHTT CaM bind	Pf apPOL inh
O=C(NCCc1cccs1)C1Cc2ccccc2N2CCN(c3ccccc3)CC12 (stereo not given)	95*	-4
CN(CC(=O)N1N=C(c2cccs2)CC1c1ccc(F)cc1)C(=O)C1CC1 (stereo not given)	5	0
N#CC(C#N)=C(SCc1c(F)cccc1Cl)SCc1c(F)cccc1Cl	.	72*!
COc1cccc2cc(C(=O)Nc3cc(C)ccn3)c(=O)oc12	0	-3
CCn1cnc2ccc(-c3noc(Cc4ccc(OC)cc4)n3)cc21	0	-4
CC1=C(C(N)=O)C(c2ccccc2Cl)N2C(=O)CSC2=N1 (stereo not given)	-2	2
COc1ccc(N2C(c3ccsc3)=Cc3cc4c(cc3C2c2c[nH]c3ccccc23)OCO4)cc1 (stereo not given)	70*	-9
Cc1cccc2oc(-c3cccc(NC(=O)c4cccs4)c3)nc12	0	-4
O=C(Nc1cccc2nsnc12)c1ccccc1Br	-25	-11
Cc1cc(C)n(-c2nc3c(c(=O)[nH]c(=O)n3C)n2CC(O)COc2ccccc2Cl)n1 (stereo not given)	100*	14
FC(F)(F)c1ccnc(-c2ccccc2)n1	.	0
O=C(c1ccc(Cl)cc1)N1CCCC2(CC(c3cccc(Cl)c3)=CO2)C1 (stereo not given)	-9	-2
COc1ccc(C=C2Oc3cc(OC(=O)c4ccco4)ccc3C2=O)c(OC)c1	34	-3
CC(=O)c1c(-c2ccccc2)c2cc([N+](=O)[O-])ccc2n1C	5	-1
O=C(NCc1ccc(Cl)cc1)c1cc2n(n1)CCCN(Cc1cccc(F)c1)C2=O	17	3
Oc1c(C(Nc2ccccn2)c2ccc(Br)cc2)ccc2cccnc12 (stereo not given)	94*	0
Cc1cccc(NC(=O)C2C(c3ccccc3)C2(Cl)Cl)c1C (stereo not given)	-9	67*
CC1CCN(C(=O)CSc2cn(Cc3ccccc3Cl)c3ccccc23)CC1	58*	-5
COc1cc(/C=C(\C#N)c2nc3ccccc3[nH]2)c(Br)cc1O	42	-6
O=C(Cc1ccsc1)N1CCCC1c1nc(-c2ccccc2)n[nH]1 (stereo not given)	-11	1
CC1(C)CC(=O)C2=C(C1)Nc1ccccc1NC2c1ccccc1 (stereo not given)	-2	1
O=C(Cc1ccccc1Cl)Nc1nnc(COc2ccccc2)o1	84*	-9
CC1CCc2onc(C(=O)NCc3cccs3)c2C1 (stereo not given)	-7	-3
O=C1OC(c2ccco2)=N/C1=C/c1ccc(OCc2ccccc2)cc1	5	-21
COc1cccc(Nc2nc(-c3ccc(F)cc3)cs2)c1	59*	-1
SMILES	mHTT CaM bind	Pf apPOL inh
Clc1ccc(Nc2nc(Oc3ccccc3)nc(N3CCOCC3)n2)cc1	-2	-3
O=C(c1cc(S(=O)(=O)N2CCOCC2)cs1)N1CCCc2ccccc21	-1	-7
C=CCn1c(C(=O)NCc2ccncc2)cc2sc(Br)cc21	51*	-8
COc1ccc(NC(=O)CN2C(=O)CC(c3ccco3)Sc3ccccc32)c(OC)c1 (stereo not given)	92*	-3
Cc1ccc2n1CCN(C(=O)NCc1ccccc1)C2C(C)C (stereo not given)	2	-4
O=C(CN1CCC2(CC1)N=C(c1ccc(F)cc1)C(=O)N2)Nc1ccc(F)c(F)c1	-5	-7
C=C[C@H](CC(C)C)N(Cc1ccccc1)S(=O)(=O)N(Cc1ccc(OC)cc1)[C@H](C=C)CC(C)C	-16	-1
Cc1ccc2nc(-c3cccc(Cl)c3)c(NC(=O)C(C)Cl)n2c1 (stereo not given)	15	36
O=C(COc1ccc(Cl)cc1)N1CCC(N2CCc3ccccc32)CC1	86*	-4
CCC1=NN(C(=O)c2ccncc2)C(O)(c2ccc(Br)cc2)C1 (stereo not given)	42	-2
CCOc1ccc(NC(NC(=O)c2cccs2)C(=O)c2ccccc2)cc1 (stereo not given)	56*	-1
Cc1noc(C)c1CCC(=O)Nc1ccccc1NC(=O)c1ccsc1	14	-3
COC(=O)C1=C(N)Oc2c(oc(CO)cc2=O)C1c1cccc(OC)c1 (stereo not given)	-3	2
CC(=O)N1c2ccccc2NC2=C(C(=O)CC(c3ccc(Cl)c(Cl)c3)C2)C1c1cccnc1 (stereo not given)	83*	-7
CC(C)Oc1ccc(NC(=O)c2ccc([N+](=O)[O-])cc2Cl)cc1	10	-9
COc1ccc(NC(=O)C[C@H]2C(=O)N(c3ccccc3)C[C@@H]2Cc2ccccc2)cc1	18	-7

Bioassay records from PubChem BioAssay.
